23 compounds from PubChem BioAssay (EPA / NIEHS) can be followed below.

Test [1] is described as follows: ATG_PBREM_CIS: Attagene CIS-FACTORIAL HepG2 Assay for human Phenobarbital-responsive Enhancer Module (PBREM) (AID 2282955). The note with it: HepG2 PBREM cis-reporter, Attagene multiplexed transcription; actives raise or lower the signal. The method in brief:
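Transfected liver-derived HepG2 cells exposed 24 h; PBREM reporter transcript quantified via RT-PCR and capillary electrophoresis, with activity in either direction referenced to DMSO.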

Test [2] has as its target Paired box protein Pax-6 (Homo sapiens) (UniProt P26367). The experiment in a line: ATG_Pax6_CIS: Attagene CIS-FACTORIAL HepG2 Assay for human Paired Box 6 (PAX6) (AID 2282956). The following applies: HepG2 CIS-FACTORIAL PAX6 reporter transcription, RNA readout; actives raise or lower the signal. The method in brief: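 After twenty-four hours of chemical exposure, transfected HepG2 cells are harvested for RNA. Cis-promoter reporter transcripts are amplified, fluorescently labelled and sized by capillary electrophoresis, with gain and loss of signal scored against DMSO.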

Test [3] in a line: ATG_PXRE_CIS: Attagene CIS-FACTORIAL HepG2 Assay for human Pregnane X Receptor Element (PXRE) (AID 2282957). The note with it: HepG2 Attagene CIS-FACTORIAL PXRE reporter, mRNA; actives raise or lower the signal. The procedure, abridged:
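Cis-element reporter mRNA in human hepatoma HepG2 cells is measured 24 h post-dosing by RT-PCR, primer-extension labeling and capillary electrophoresis; gain or loss of signal is fitted relative to DMSO.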

Test [4] in a line: ATG_PPRE_CIS: Attagene CIS-FACTORIAL HepG2 Assay for human Peroxisome Proliferator-activated Response Element (PPRE) (AID 2282958). The following applies: HepG2 PPRE cis-element reporter, Attagene transcription factor profiling; actives raise or lower the signal. The procedure, abridged: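 Measured endpoint: PPRE-controlled reporter mRNA, detected by RT-PCR and capillary electrophoresis fluorescence, from transiently transfected HepG2 cells 24 h after dosing. Curves fitted in both directions using DMSO baseline.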

A short description of test [5]: ATG_RORE_CIS: Attagene CIS-FACTORIAL HepG2 Assay for human RAR-related Orphan Receptor Element (RORE) (AID 2282959). The following applies: HepG2 Attagene cis-factorial RORE reporter, mRNA; actives raise or lower the signal. The procedure, abridged: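 Transiently transfected HepG2 reporter cells were treated 24 h. Reporter transcripts were detected by RT-PCR and capillary electrophoresis, with bidirectional fitting against DMSO.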

The nature of test [6]: ATG_Sox_CIS: Attagene CIS-FACTORIAL HepG2 Assay for human SRY-box transcription factor (SOX) (AID 2282960). The note with it: HepG2 Attagene cis-factorial SOX reporter, mRNA; actives raise or lower the signal. The method in brief: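 Gain- or loss-of-signal endpoint, fitted bidirectionally with DMSO as negative control. Based on reporter mRNA from transfected HepG2 cells harvested 24 h post-treatment and quantified via RT-PCR and capillary electrophoresis.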

The target in test [7] is Transcription factor Sp1 (Homo sapiens) (UniProt P08047). Description: ATG_Sp1_CIS: Attagene CIS-FACTORIAL HepG2 Assay for human Specificity Protein 1 (Sp1) (AID 2282961). The note with it: HepG2 Sp1 cis-reporter transcription, actives raise or lower the signal. The procedure, abridged: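 Endpoint reflects endogenous Sp1 transcriptional activity, not an exogenous fusion protein: HepG2 cells with transfected cis-regulated reporters, 24 h dosing, RT-PCR/capillary electrophoresis mRNA read-out, DMSO-normalised bidirectional fit.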

Test [8] is described as follows: ATG_SREBP_CIS: Attagene CIS-FACTORIAL HepG2 Assay for human Sterol Regulatory Element Binding (SREBP) (AID 2282962). The following applies: HepG2 Attagene cis-factorial SREBP reporter, mRNA; actives raise or lower the signal. The procedure, abridged: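 Twenty-four hours after chemical dosing of transfected HepG2 cultures, reporter RNA was converted to cDNA, amplified, end-labelled with 6-FAM and resolved by capillary electrophoresis. Responses were fitted relative to DMSO.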

For test [9], the target named is Signal transducer and activator of transcription 3 (Homo sapiens) (UniProt P40763). The experiment in a line: ATG_STAT3_CIS: Attagene CIS-FACTORIAL HepG2 Assay for human Signal Transducer and Activator of Transcription 3 (STAT3) (AID 2282963). The note with it: HepG2, Attagene cis-factorial STAT3 reporter transcription; actives raise or lower the signal. The procedure, abridged: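 After a 24 h compound incubation, total RNA from MRTU-transfected HepG2 cells was converted to cDNA and reporter sequences PCR-amplified, labelled and profiled by capillary electrophoresis. Gain and loss of signal were referenced to DMSO.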

Test [10] can be described thus: ATG_TA_CIS: Attagene CIS-FACTORIAL HepG2 Assay for human TA Basal Promoter (AID 2282964). The following applies: HepG2 Attagene CIS-factorial TA basal promoter reporter; actives raise or lower the signal. The procedure, abridged:
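Read-out: fluorescent reporter-transcript fragments resolved by capillary electrophoresis after RT-PCR and HpaI digestion. Source: HepG2 cells carrying transiently transfected multi-reporter cis constructs, treated 24 h. Endpoint fitted bidirectionally relative to DMSO.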

The source made the active and inactive calls. How the source made its calls: active means hit-call score of the fitted dose curve at least 0.9, where 1 is the maximum; inactive means score below 0.9.

Transcription factor Sp1 (Homo sapiens), sequence (P08047 whole entry, looked up, the tested form may be a part): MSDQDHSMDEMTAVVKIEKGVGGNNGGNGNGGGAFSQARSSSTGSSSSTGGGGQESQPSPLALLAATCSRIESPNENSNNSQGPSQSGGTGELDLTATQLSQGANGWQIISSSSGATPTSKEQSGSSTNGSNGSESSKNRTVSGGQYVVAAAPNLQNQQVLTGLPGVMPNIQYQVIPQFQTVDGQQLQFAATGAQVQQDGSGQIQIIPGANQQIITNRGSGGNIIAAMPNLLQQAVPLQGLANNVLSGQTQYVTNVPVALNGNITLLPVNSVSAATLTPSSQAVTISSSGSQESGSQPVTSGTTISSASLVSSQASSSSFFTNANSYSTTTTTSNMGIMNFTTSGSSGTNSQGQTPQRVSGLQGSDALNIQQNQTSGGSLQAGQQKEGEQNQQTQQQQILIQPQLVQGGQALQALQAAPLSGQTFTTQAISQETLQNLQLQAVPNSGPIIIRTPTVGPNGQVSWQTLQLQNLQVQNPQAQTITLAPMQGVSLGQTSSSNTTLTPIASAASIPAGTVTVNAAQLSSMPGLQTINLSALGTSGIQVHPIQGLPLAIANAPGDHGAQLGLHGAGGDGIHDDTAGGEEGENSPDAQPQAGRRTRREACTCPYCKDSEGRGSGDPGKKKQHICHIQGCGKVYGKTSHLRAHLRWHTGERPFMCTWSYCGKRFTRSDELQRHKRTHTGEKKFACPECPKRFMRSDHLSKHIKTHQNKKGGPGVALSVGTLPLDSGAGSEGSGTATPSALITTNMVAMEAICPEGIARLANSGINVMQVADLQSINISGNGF
Signal transducer and activator of transcription 3 (Homo sapiens), sequence (P40763 whole entry, looked up): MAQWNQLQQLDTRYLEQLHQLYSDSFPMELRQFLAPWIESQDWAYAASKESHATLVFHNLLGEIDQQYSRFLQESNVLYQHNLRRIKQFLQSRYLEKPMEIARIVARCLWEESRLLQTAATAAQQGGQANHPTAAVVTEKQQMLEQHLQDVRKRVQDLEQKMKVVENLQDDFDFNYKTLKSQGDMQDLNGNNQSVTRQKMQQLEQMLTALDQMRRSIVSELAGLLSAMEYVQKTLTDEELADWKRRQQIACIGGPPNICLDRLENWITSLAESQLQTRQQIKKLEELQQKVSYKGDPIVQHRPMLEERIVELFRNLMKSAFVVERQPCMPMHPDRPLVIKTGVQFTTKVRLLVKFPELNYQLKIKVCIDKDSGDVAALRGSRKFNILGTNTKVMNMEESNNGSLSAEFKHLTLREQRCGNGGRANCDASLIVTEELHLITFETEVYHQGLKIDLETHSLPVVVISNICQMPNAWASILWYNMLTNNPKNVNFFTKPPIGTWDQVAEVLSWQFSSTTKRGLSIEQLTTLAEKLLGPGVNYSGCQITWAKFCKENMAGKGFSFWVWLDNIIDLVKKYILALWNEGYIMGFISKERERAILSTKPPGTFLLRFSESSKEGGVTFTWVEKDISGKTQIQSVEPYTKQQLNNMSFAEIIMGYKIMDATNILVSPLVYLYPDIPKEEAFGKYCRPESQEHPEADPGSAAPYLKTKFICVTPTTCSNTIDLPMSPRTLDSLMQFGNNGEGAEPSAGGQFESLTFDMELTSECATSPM
Paired box protein Pax-6 (Homo sapiens), sequence (P26367 whole entry, looked up): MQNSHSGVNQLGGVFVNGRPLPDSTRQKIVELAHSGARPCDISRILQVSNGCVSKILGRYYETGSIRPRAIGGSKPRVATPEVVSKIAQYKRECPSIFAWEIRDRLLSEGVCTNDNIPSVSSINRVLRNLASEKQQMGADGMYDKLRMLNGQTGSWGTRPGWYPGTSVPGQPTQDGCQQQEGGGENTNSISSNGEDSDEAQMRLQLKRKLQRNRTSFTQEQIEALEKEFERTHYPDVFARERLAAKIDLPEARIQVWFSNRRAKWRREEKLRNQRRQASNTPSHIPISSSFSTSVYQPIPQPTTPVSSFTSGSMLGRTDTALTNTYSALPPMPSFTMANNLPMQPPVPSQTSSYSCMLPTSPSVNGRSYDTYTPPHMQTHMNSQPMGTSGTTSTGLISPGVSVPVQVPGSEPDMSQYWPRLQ

Take `CC(=O)OCC=C(C)CCC=C(C)CCC=C(C)C`: the AC50 in test [1] is 175 µM (active); in test [2] it was 63.8 µM (active); in [3], 9.61 µM (active); in test [5] it was 164 µM (active); in test [6], 162 µM (active); in [10] it was 100 µM (active). Besides, the outcome in [4], in test [7], in test [8] and in [9] was inactive.
With `CCCCCCCCCCOC(=O)c1ccccc1C(=O)OCCCCCCCC`, the result in [1], in [2], in [4], in test [5], in test [6] and in test [7] was inactive. In addition, the compound was classed as inactive in [8], in [9] and in test [10]. For the same compound, in test [3], the AC50 was 3.87 µM (active).
In the case of `CC1COC(=O)O1` (centres undefined), the outcome in test [1], in test [2], in [4], in test [5], in test [6] and in [7] was inactive. For the same compound, the compound was classed as inactive in test [8], in [9] and in [10]. The AC50 in [3] is 40.3 µM (active).
For the compound `CCc1cccc(O)c1`, the outcome in test [1], in [2], in test [4], in test [5], in test [6] and in test [7] was inactive. The call in [8], in [9] and in test [10] was inactive. For the same compound, the AC50 in [3] is 28.1 µM (active).
As for `CC/C=C\C#N`, the outcome in test [1], in test [2], in test [3], in test [4], in [5] and in test [6] was inactive. Further, the outcome in [7], in test [8], in [9] and in test [10] was inactive.
Regarding `C1COCO1`, the outcome in test [1], in test [2], in [3], in [4], in test [6] and in test [7] was inactive. For the same compound, the call in [8], in test [9] and in test [10] was inactive.
In the case of `CCCCCCCCCCCCOCCOS(=O)(=O)O`, the result in [1], in [2], in test [4], in test [5], in test [6] and in test [7] was inactive. For the same compound, the call in [8], in [9] and in [10] was inactive. Also, in test [3], the AC50 was 14.2 µM (active).
Turning to `CCCCCCCCSCc1cc(C)c(O)c(CSCCCCCCCC)c1`, the outcome in test [1], in [2], in [4], in test [5], in test [6] and in test [7] was inactive. Moreover, the compound was called inactive in test [8], in test [9] and in test [10]. Moreover, the AC50 in [3] is 19.8 µM (active).
Consider `NC(=O)c1cccnc1`, for which the outcome in [1], in test [2], in test [4], in [5], in test [6] and in [7] was inactive. In addition, the call in [8], in test [9] and in test [10] was inactive. Also, the AC50 in [3] is 32.3 µM (active).
As for `CC(=O)c1ccc2ccccc2c1`, the outcome in test [1], in test [2], in [3], in test [4], in test [5] and in [6] was inactive. Further, the result in test [7], in test [8], in [9] and in [10] was inactive.
As to `COC(=O)C(C)Oc1ccc(Oc2ncc(C(F)(F)F)cc2Cl)cc1` (centres undefined), the AC50 in test [1] was 77.7 µM (active); in test [3] it was 14.1 µM (active); in test [4], 34.3 µM (active); in test [5] it was 64.6 µM (active). Also, the compound was called inactive in test [2], in test [6], in test [7], in test [8], in [9] and in test [10].
For the compound `COc1ccccc1NC(=O)CC(C)=O`, the result in test [1], in test [2], in [4], in [5], in test [6] and in [7] was inactive. The call in [8], in [9] and in [10] was inactive. In addition, the AC50 in [3] is 34.2 µM (active).
As to `Cc1cccc(O)c1`, the result in [1], in test [2], in [3], in [4], in test [5] and in test [6] was inactive. Moreover, the call in test [7], in test [8], in [9] and in test [10] was inactive.
As to `CC(=O)c1cccnc1`, the outcome in [1], in test [2], in [3], in test [4], in [5] and in [6] was inactive. Moreover, the result in test [7], in test [8], in test [9] and in [10] was inactive.
Turning to `CCC(C)C1CCCCC1=O` (centres undefined), the outcome in test [1], in [2], in [3], in test [4], in test [5] and in test [6] was inactive. Besides, the outcome in [7], in test [8], in test [9] and in test [10] was inactive.
In the case of `Cc1cc(N)n(-c2ccccc2)n1`, the outcome in [1], in test [2], in [4], in test [5], in test [6] and in test [7] was inactive. Also, the compound was called inactive in test [8], in test [9] and in [10]. Besides, the AC50 in test [3] was 39.5 µM (active).
Turning to `c1ccc(OCCOc2ccccc2)cc1`, the result in test [1], in test [2], in test [3], in [5], in test [6] and in [7] was inactive. Besides, the compound was called inactive in test [8], in test [9] and in test [10]. Besides, in test [4], the AC50 is 0.0167 µM (active).
Regarding `CC(O)CNCC(C)O` (centres undefined), the result in test [1], in test [2], in test [3], in test [4], in [5] and in [6] was inactive. The compound was called inactive in test [7], in [8], in test [9] and in test [10].
Regarding `CC(C)COC(=O)c1ccccc1O`, the result in test [1], in test [2], in test [4], in test [5], in [6] and in [7] was inactive. For the same compound, the compound was called inactive in test [8], in [9] and in [10]. Further, the AC50 in test [3] was 44.8 µM (active).
As for `CC1=C(C=O)C(C)(C)CCC1`, the outcome in test [1], in [2], in [4], in test [5], in test [6] and in test [7] was inactive. For the same compound, the result in test [8], in [9] and in [10] was inactive. The AC50 in [3] was 1.75 µM (active).
With `C=C(C)C(=O)OCCC(C)OC(=O)C(=C)C` (centres undefined), the result in [1], in test [2], in test [4], in test [5], in test [6] and in test [7] was inactive. Also, the result in [8], in [9] and in test [10] was inactive. Moreover, in [3], the AC50 was 56.2 µM (active).
In the case of `O=Cc1ccccc1O`, the result in test [1], in test [2], in test [4], in test [6], in test [7] and in test [8] was inactive. In addition, the compound was called inactive in test [9] and in test [10]. Further, the figures for the AC50 in test [3] and in test [5] were 100 µM (active) and 76.3 µM (active), respectively.
Regarding `Cc1ccc(C(C)(C)O)cc1`, the result in [1], in test [2], in [3], in test [4], in test [5] and in [6] was inactive. The call in test [7], in [8], in [9] and in test [10] was inactive.
